Earlier results in PubChem BioAssay AID977611.
Out of some 3,900 compounds screened, about 3,900 (100%) were called active. Cut-off not given; nearly all actives show Kd up to about 4200 µM. The set was probably picked from earlier hits. Some of the results follow. *1 amine or outer side, *2 acyl side, *3 side chain or, on linkers, in order; H or OH if unused. Where a SMILES comes first, the peptide text is derived from it. [ ]: non-standard residue; d: D form. The star is where a group is joined. X1 = C[C@@H](O)[C@]1(C(=O)[*:2])O[C@](O)([C@@H](N)CCCN=C(N)N)N1[*:1]; Orn(CH(NH2)2) = NC(N)NCCC[C@H](N)C(=O)O; Lys(Me2) = CN(C)CCCC[C@H](N)C(=O)O; Lys(Me) = CNCCCC[C@H](N)C(=O)O; Butyryl = CCCC(=O)*

Experiment: PubChem AID 977611
Conditions: PDB protein-ligand complexes, literature Kd

CCCC(=O)NCCCC[C@H](NC(=O)[C@]1([C@@H](C)O)N[C@@](O)([C@@H](N)CCCN=C(N)N)O1)C(=O)N[C@@H](CCC(N)=O)C(=O)N[C@H](C(=O)N[C@@H](C)C(=O)N[C@@H](CCCN=C(N)N)C(=O)O)[C@@H](C)O (H-[X1]K(Butyryl)QTAR-OH)
Kd (protein: NAD-DEPENDENT PROTEIN DEACETYLASE SIRTUIN-3, MITOCHONDRIAL Sirt3, PDB entry 4v1c): 25.1 µM (active)

C[C@H](N)C(=O)N[C@@H](CCCN=C(N)N)C(=O)N[C@H](C(=O)N[C@@H](CCCCN)C(=O)N[C@@H](CCC(N)=O)C(=O)N[C@H](C(=O)N[C@@H](C)C(=O)N[C@@H](CCCN=C(N)N)C(=O)N[C@@H](CCCCN)C(=O)N[C@@H](CO)C(=O)N[C@H](C(=O)NCC(=O)O)[C@@H](C)O)[C@@H](C)O)[C@@H](C)O
Kd (protein: histone acetyltransferase Hat1p/Hat2p/H4 peptide complex, PDB entry 4psx): 0.34 µM (active)

H-TKQTARK(Ac)S-NH2
Kd (protein: Protein AF-9 AF9 YEATS, PDB entry 4tmp): 3.7 µM (active)

H-GCARSEG-OH
Kd (protein: WD repeat-containing protein 5, WDR5, PDB entry 4es0): 0.103 µM (active)

C[C@H](N)C(=O)N[C@@H](C)C(=O)N[C@@H](C)C(=O)N[C@@H](C)C(=O)N[C@@H](C)C(=O)N[C@@H](C)C(=O)N[C@@H](C)C(=O)N[C@@H](C)C(=O)N[C@@H](C)C(=O)N[C@@H](C)C(=O)O
Kd (protein: Transportin 1 (Trn1), PDB entry 2z5o): 1 µM (active)

H-ARTAA-OH
Kd (protein: WD repeat-containing protein 5 WDR5, PDB entry 4o45): 70 µM (active)

C[C@H](N)C(=O)N[C@@H](CCCN=C(N)N)C(=O)N[C@H](C(=O)N[C@@H](CCCCN)C(=O)N[C@@H](CCC(N)=O)C(=O)N[C@H](C(=O)N[C@@H](C)C(=O)N[C@@H](CCCN=C(N)N)C(=O)N[C@@H](CCCCN)C(=O)N[C@@H](CO)C(=O)O)[C@@H](C)O)[C@@H](C)O
Kd (protein: DNA (cytosine-5)-methyltransferase 3A DNMT3A-DNMT3L, PDB entry 4u7t): 2.14 µM (active)

CNCCCC[C@H](NC(=O)[C@H](CCCNC(N)N)NC(=O)[C@H](C)NC(=O)[C@@H](NC(=O)[C@H](CCC(N)=O)NC(=O)[C@H](CCCCNC)NC(=O)[C@@H](N)[C@@H](C)O)[C@@H](C)O)C(=O)N[C@@H](CO)C(=O)N[C@H](C(=O)O)[C@@H](C)O (H-T[Lys(Me)]QTA[Orn(CH(NH2)2)][Lys(Me)]ST-OH)
Kd (protein: SAWADEE HOMEODOMAIN HOMOLOG 1, PDB entry 4iuv): 1.9 µM (active)

C[C@H](NC(=O)[C@@H](NC(=O)[C@H](CCC(N)=O)NC(=O)[C@H](CCCCN)NC(=O)[C@@H](N)[C@@H](C)O)[C@@H](C)O)C(=O)N[C@@H](CCCNC(N)N)C(=O)N[C@@H](CCCCN(C)C)C(=O)N[C@@H](CO)C(=O)O (H-TKQTA[Orn(CH(NH2)2)][Lys(Me2)]S-OH)
Kd (protein: SAWADEE HOMEODOMAIN HOMOLOG 1, PDB entry 4iut): 1.9 µM (active)

CNCCCC[C@H](NC(=O)[C@H](CCCNC(N)N)NC(=O)[C@H](C)NC(=O)[C@@H](NC(=O)[C@H](CCC(N)=O)NC(=O)[C@H](CCCCN)NC(=O)[C@@H](N)[C@@H](C)O)[C@@H](C)O)C(=O)N[C@@H](CO)C(=O)O (H-TKQTA[Orn(CH(NH2)2)][Lys(Me)]S-OH)
Kd (protein: SAWADEE HOMEODOMAIN HOMOLOG 1, PDB entry 4iuu): 2.22 µM (active)
